Results reported in PubChem BioAssay (NCI).
Compounds without any hit were thinned out: in the full panel of roughly 83,000, 20% have a hit.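 96-well plates, one dose, 48 hours. Percent growth reported; active if below 10.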 A number with no mark means an inactive call. Active and inactive are the calls of the source.

The compounds below were run on SK-MEL-5 melanoma (assay: NCI-60 one-dose screen, 48 h (100 = growth as untreated, 0 = no growth, -100 = all killed)). Settings: 10 µM unless noted.
Procedure: Growth inhibition of the SK-MEL-5 human tumor cell line is measured as a screen for anti-cancer activity. Cells are grown in 96 well plates and exposed to the test compound for 48 hours. Compounds are tested at a single concentration, which is 10^-5 M for most compounds. The reported endpoint is percent growth (GI% or GIPRCNT), where numbers from 0 - 100% represent growth inhibition, and numbers from -100% - 0 represent cell death. For example, a value of 40 represents 60% growth inhibition. A value of 0 means no net growth occurred over the course of the experiment. A value of -40 indicates 40% of cells at the beginning of the experiment died by the end of the experiment. A value of -100 means all cells are dead at the end of the experiment.
NCI-60 Human Tumor Cell Lines Screen was performed using the standard one-dose NCI protocol, which is described in more detail at https://dtp.cancer.gov/discovery_development/nci-60/default.htm.
Compounds with GIPRCNT values below 10 were considered active. Activity score was based on GIPRCNT using the following formula: […]
Score is 0 for GIPRCNT values of 100 or above, 50 for GIPRCNT values of 0, and 100 for GIPRCNT values of -100.

| Compound | growth |
| --- | --- |
| c1ccc2c(c1)Nc1ccncc1S2 | 93.3% |
| CC(=O)OC[C@H]1OC(Sc2sc(C(=O)c3ccc(C)cc3)c(N)c2-c2nc3ccccc3s2)[C@H](OC(C)=O)[C@@H](OC(C)=O)[C@@H]1OC(C)=O (stereo not given in full) | 45.5% |
| CCOC(=O)Nc1ccc(-c2nc(-c3cccc(OC)c3)c(-c3ccnc(Br)c3)[nH]2)cc1 | 25.7% |
| Nc1nc(Cl)cc(=O)n1Cc1ccccc1 | 108% |
| O=C1NC(=O)C(Cn2cnc3ccccc32)N1 (stereo not given) | 101% |
| COc1ccc2cc(C(C)C(=O)Nc3ccc(-c4n[nH]c(=S)n4C4CCCCC4)cc3)ccc2c1 (stereo not given) | 67.5% |
| COc1ccc(-c2[nH]c3ccc(OC)cc3c2/C=C(\C#N)S(=O)(=O)c2ccccc2)cc1 | -25.5% (active) |
| CCOC(=O)NCCc1ccccc1 | 111% |
| COc1ccc(/C=C/c2c(C(=O)/C=C/c3ccc(Cl)cc3)c(C)nc3ccccc23)cc1 | 39.2% |
| Cc1cccc2c3c(sc12)C(c1ccc(F)cc1)C(C#N)=C(N)O3 (stereo not given) | -3.29% (active) |
| COc1cc(CCC[P+](c2ccccc2)(c2ccccc2)c2ccccc2)c(OC)c(OC)c1OC | 76% |
| COc1cc(Nc2nc(NCCN)nc3cc[nH]c(=O)c23)cc(OC)c1 | 81.6% |
| N#Cc1cccc(NC(=O)c2cc(-c3ccc(F)cc3F)ccc2O)c1 | -98.5% (active) |
| COc1c(B(O)O)cc(C)cc1-c1nc2ccc3[nH]ncc3c2c2c1CCCC2 | 80.4% |
| C=C(C)[C@@H]1CC[C@]2(N=C=O)CC[C@]3(C)[C@H](CC[C@@H]4[C@@]5(C)Cc6c([nH]c7ccccc67)C(C)(C)[C@@H]5CC[C@]43C)[C@@H]12 | 101% |
| COc1ccc([C@H]2c3cc(OC)c(OC)cc3C=C(C=O)C2CO)cc1OC (stereo not given in full) | 24.6% |
| COc1cc(C(=O)N2N=C(c3ccc(S(C)(=O)=O)cc3)CC2c2ccco2)cc(OC)c1OC (stereo not given) | 39.8% |
| CCCCNC(=O)Oc1ccc(/C(=C(\C)c2ccc(Cl)cc2)c2ccc(OCCN3CCCCC3)cc2)cc1 | 74.2% |
| CC1Cc2c(ncn3c(-c4ccc(F)cc4)nnc23)N(C)c2ccccc21 (stereo not given) | 96.7% |
| COc1ccc(C(Cc2ccccc2)NCCN2CCOCC2)cc1 (stereo not given) | 108% |

| Compound | growth |
| --- | --- |
| S=c1nc(-c2ccccc2)oc(=NC2CCCCC2)n1C1CCCCC1 | 66.1% |
| Cc1ccc(C(=O)NN2C(=O)CSC2c2ccc(Cl)cc2)cn1 (stereo not given) | 99.2% |
| NC(=O)Nc1ccc2ncnc(Nc3ccc(Cl)cc3)c2c1 | 89.2% |
| O=C1c2cccc3cccc(c23)C(=O)N1Nc1nc(NC2CCCCC2)nc(N2CCOCC2)n1 | 92.7% |
| Cc1cccc(NCc2cn(-c3ccc(C(=O)O)cc3)nc2-c2ccc(C(=O)O)cc2)n1 | 103% |
| OC(COc1ccccc1)CN1CCN(c2ccc(Cl)cc2)CC1 (stereo not given) | 96.2% |
| Nc1ccc(Sc2ccc([N+](=O)[O-])c3nonc23)cc1 | 88.1% |
| Cc1cc(N2CCCC2)nc(N(CCCNc2ccnc3cc(Cl)ccc23)Cc2ccccn2)n1 | 50.9% |
| NCCOc1ncccc1/C=C1\c2ccccc2-c2ccc(C(F)F)cc21 | 58.2% |
| CN(C)CCNc1nc2ccccc2c2c(=O)c3cc(F)ccc3sc12 | 83.5% |
| Cc1ccc(C(CC(=O)O)c2c(C)[nH][nH]c2=O)cc1 (stereo not given) | 102% |
| CCCCN(C)N=Nc1ccc(C(N)=O)cc1 | 108% |
| CCCCOc1nc2ccc(OC)cc2cc1-c1cc(-c2ccc(Cl)cc2)nc(-c2ccc(Cl)cc2)c1 | 102% |
| Cc1ccc(-c2nc(N3CCN(CC(=O)Nc4ccc(Cl)c(C(F)(F)F)c4)CC3)c3ccccc3n2)cc1 | 103% |
| COc1ccc(/C=C/c2c(C(=O)/C=C/c3ccc(C(F)(F)F)cc3)c(C)nc3ccccc23)cc1 | -79.9% (active) |
| [O-][n+]1c2ccccc2[n+]([O-])c2c3ccccc3[nH]c21 | 73.5% |
| NCCCNc1nc2ccccc2c2c(=O)c3cc(OC(F)(F)F)ccc3sc12 | 59.9% |
| OC(c1ccccc1)C(NC(Cc1ccccc1)c1ccccc1)c1ccccc1 (stereo not given) | 94.6% |
| NCCCNc1nc2ccc(Cl)cc2c2c(=O)c3cc(F)ccc3sc12 | 94.3% |
| COc1cc(C(=O)c2cc(C)c3[nH]c4ccc(C)cc4c3c2C)cc(OC)c1OC | -42.3% (active) |
